In assay [1] the target is Platelet-derived growth factor receptor beta (Homo sapiens) (UniProt P09619). Particulars: at 1 µM.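 Further: each value is a mean percent inhibition.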
Assay [2] concerns the target Tyrosine-protein kinase FRK (Homo sapiens) (UniProt P42685). Particulars: at 0.1 µM.
Assay [3] has the same target. Particulars: at 1 µM.
Assay [4] concerns the target Protein-tyrosine kinase 2-beta (Homo sapiens) (UniProt Q14289). Particulars: at 0.1 µM.
The target is the same in assay [5]. Particulars: at 1 µM.
The target in assay [6] is Proto-oncogene tyrosine-protein kinase receptor Ret (Homo sapiens) (UniProt P07949). Particulars: at 0.1 µM.
Proto-oncogene tyrosine-protein kinase receptor Ret (Homo sapiens), sequence (P07949 whole entry): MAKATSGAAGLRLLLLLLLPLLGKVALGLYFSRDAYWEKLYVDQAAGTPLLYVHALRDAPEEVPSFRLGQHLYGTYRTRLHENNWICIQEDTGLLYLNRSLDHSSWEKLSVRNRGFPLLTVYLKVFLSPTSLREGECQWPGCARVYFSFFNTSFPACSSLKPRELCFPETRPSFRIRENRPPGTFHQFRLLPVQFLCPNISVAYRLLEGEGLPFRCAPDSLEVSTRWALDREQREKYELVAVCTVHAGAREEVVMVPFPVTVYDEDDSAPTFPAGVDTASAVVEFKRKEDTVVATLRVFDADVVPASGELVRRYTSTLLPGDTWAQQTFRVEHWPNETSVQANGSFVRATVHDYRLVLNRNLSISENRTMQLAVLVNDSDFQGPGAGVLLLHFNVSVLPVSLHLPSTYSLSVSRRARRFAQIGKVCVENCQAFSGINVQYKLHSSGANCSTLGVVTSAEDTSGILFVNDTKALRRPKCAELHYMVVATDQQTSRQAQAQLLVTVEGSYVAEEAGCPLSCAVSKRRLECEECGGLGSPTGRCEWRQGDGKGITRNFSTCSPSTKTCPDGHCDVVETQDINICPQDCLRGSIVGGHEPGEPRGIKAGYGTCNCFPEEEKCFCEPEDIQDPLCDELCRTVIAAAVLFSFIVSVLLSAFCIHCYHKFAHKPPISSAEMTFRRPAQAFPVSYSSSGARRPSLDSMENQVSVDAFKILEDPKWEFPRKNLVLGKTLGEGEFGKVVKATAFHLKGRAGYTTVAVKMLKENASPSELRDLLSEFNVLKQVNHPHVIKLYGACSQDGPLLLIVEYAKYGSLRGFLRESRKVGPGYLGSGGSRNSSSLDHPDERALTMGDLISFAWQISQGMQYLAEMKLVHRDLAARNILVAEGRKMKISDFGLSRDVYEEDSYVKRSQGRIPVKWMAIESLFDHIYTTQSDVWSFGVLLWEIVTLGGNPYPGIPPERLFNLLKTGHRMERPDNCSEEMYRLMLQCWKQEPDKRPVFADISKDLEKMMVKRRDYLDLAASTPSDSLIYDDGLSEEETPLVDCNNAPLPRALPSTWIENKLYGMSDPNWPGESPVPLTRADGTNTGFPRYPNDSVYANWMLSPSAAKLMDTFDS
For assay [7] the target is unchanged. Particulars: at 1 µM.
The test system of assay [8] is Proto-oncogene tyrosine-protein kinase receptor Ret (Homo sapiens), P07949 [V804L]. Particulars: at 0.1 µM.
Proto-oncogene tyrosine-protein kinase receptor Ret (Homo sapiens), P07949 [V804L], sequence (P07949 whole entry V804L): as the sequence (P07949 whole entry) above, with V804L counted along it
Assay [9] shares this test system. Particulars: at 1 µM.
For assay [10], the system named is Proto-oncogene tyrosine-protein kinase receptor Ret (Homo sapiens), P07949 [Y791F]. Particulars: at 0.1 µM.
Proto-oncogene tyrosine-protein kinase receptor Ret (Homo sapiens), P07949 [Y791F], sequence (P07949 whole entry Y791F): as the sequence (P07949 whole entry) above, with Y791F counted along it

Where “and” joins values, the source holds several entries; their conditions need not be identical. Equal entries are not always repeated.

These results are taken from ChEMBL document CHEMBL1961873, “Compounds: GSK PKIS; Assays: Nanosyn kinase panel” (2012).

Protein-tyrosine kinase 2-beta (Homo sapiens), sequence (Q14289 whole entry, looked up): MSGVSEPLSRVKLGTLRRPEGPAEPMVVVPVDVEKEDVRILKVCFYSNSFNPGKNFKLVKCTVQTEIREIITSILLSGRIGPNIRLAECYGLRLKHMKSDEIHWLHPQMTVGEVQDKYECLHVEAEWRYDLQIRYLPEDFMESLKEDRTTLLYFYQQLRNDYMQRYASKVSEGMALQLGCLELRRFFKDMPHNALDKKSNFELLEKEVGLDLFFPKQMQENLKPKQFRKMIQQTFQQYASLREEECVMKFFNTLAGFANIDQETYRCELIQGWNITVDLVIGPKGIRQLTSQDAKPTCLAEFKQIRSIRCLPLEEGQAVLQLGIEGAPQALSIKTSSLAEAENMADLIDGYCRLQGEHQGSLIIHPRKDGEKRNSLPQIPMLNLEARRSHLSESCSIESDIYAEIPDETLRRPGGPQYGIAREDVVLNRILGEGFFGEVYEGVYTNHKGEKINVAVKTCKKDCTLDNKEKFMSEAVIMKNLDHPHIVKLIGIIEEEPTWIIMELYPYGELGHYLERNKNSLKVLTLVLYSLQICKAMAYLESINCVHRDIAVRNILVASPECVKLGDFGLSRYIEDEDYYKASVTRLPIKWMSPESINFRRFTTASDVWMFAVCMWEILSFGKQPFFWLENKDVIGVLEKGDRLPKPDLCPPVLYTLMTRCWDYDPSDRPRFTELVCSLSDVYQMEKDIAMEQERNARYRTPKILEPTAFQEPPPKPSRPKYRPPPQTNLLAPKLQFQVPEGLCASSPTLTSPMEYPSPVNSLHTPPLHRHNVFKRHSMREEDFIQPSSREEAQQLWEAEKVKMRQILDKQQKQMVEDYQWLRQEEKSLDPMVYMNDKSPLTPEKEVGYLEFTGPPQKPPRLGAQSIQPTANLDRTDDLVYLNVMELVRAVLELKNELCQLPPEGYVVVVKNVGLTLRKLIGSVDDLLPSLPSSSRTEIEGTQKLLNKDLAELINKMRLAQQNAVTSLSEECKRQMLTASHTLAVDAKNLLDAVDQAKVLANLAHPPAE
Platelet-derived growth factor receptor beta (Homo sapiens), sequence (P09619 whole entry): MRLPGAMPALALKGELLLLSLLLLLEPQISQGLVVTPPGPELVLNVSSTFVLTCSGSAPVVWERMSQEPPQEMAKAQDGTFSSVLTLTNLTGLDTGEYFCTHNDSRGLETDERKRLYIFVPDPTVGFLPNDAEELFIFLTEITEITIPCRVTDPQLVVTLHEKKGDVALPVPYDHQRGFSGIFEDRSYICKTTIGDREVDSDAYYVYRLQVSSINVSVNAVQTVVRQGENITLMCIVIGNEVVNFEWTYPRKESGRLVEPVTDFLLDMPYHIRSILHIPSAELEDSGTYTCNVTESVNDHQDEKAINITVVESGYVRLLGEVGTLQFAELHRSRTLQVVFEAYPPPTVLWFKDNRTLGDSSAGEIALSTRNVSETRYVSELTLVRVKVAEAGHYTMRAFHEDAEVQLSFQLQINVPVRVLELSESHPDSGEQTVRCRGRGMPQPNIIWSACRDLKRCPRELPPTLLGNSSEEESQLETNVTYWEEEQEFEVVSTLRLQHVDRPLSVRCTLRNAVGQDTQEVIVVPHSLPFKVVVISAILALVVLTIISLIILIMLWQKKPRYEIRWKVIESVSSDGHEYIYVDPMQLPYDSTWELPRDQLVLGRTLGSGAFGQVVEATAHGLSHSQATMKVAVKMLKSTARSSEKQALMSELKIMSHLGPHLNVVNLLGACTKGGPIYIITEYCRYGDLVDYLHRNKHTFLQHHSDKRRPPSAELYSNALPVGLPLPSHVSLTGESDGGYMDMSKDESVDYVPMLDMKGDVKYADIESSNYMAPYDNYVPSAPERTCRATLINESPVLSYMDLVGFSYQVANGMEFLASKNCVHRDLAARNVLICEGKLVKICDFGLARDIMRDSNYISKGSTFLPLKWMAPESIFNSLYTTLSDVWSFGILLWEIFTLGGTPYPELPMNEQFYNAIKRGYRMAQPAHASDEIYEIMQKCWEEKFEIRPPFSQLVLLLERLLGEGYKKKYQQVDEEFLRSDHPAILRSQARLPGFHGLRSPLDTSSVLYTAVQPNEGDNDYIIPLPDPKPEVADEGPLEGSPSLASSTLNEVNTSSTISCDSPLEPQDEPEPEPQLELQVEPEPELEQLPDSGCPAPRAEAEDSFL
Tyrosine-protein kinase FRK (Homo sapiens), sequence (P42685 whole entry): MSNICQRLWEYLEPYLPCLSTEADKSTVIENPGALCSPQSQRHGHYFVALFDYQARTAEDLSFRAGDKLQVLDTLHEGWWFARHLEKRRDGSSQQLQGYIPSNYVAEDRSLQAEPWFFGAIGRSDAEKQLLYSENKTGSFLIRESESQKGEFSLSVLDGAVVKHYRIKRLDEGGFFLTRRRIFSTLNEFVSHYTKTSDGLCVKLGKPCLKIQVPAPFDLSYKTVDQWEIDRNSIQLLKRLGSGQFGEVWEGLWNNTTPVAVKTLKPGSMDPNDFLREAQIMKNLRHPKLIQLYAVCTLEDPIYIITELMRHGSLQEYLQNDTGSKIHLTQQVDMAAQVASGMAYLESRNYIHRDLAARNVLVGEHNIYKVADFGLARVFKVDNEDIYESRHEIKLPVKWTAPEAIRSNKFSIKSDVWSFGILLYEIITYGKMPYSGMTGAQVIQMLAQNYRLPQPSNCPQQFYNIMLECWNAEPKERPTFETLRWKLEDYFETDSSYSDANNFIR

In the case of `NC(=O)c1ccc2c(-c3ccnc(NCCCO)n3)c(-c3ccc(F)cc3)nn2c1`, the inhibition is 18.2% in [1]; 4.1% in assay [2]; 3.97% in assay [3]; 17.1% in [4]; 12.2% in [5]; 5.55% in [6]. The inhibition in assay [7] is 16.6%; in [8], 1.73%; in assay [9], 4.71%; in assay [10] it was 6.62%.
For `O=C(O[C@H]1CN[C@H](C#Cc2cc3ncnc(Nc4ccc5c(ccn5Cc5cc(F)ccc5F)c4)c3s2)C1)N1CCOCC1`, the inhibition in assay [1] turned out to be 7.68%; in assay [2], 3.08%; in [3], 2.35%; in [4], 13.2%; in [5] it was 5.45%; in [6], 2.76%. Further, the inhibition in assay [7] is 4.91%; in assay [8], 2.75%; in assay [9], 4.26%; in [10] it was 1.9%.
For the compound `COc1cc(N2CCN(C(C)C)CC2)ccc1Nc1nc(Nc2cccc3ncccc23)c2cc[nH]c2n1`, the inhibition was 8.9% in assay [1]; 0.82% in assay [2]; 1.26% in assay [3]; 15.2% in [4]; 93.1% in assay [5]; 4.55% in assay [6]. Moreover, the inhibition turned out to be 3.04% in assay [7], 7.14% in [8], 14% in [9] and 8.29% in assay [10].
With `COc1cccc(-n2ncc3c(N/N=C/c4ccc(C(=O)NCCN(C)C)cc4)ncnc32)c1`, the inhibition came to 77.6% in assay [1]; 3.91% in assay [2]; 12.2% in assay [3]; 5.72% in assay [4]; 12.1% in [5]; 22.4% in assay [6]. For the same compound, the inhibition was determined as 66.9% in assay [7], 12.7% in assay [8], 50.4% in assay [9] and 37.3% in assay [10].
`O=C1Nc2ccccc2/C1=C1\CCc2cc(O)ccc21`: the inhibition in assay [1] was 47.9%; in [2], 2.6%; in assay [3], 3.64%; in [4] it was 18.3%; in assay [5], 44%; in [6], 23%. Also, the inhibition in assay [7] was determined as 66.3%; in assay [8] it was 36.1%; in assay [9], 73.6%; in assay [10], 25.8%.
As for `CC(C)c1ccc(-c2cc(-c3c[nH]nc3-c3ccccn3)ccn2)cc1`, the inhibition in assay [1] was 11.4%; in assay [2], -0.8%; in [3], -0.88%; in assay [4], 1.78%; in assay [5] it was 3.36%; in assay [6], 2.14%. Further, the inhibition stood at 5.62% in assay [7], 3.27% in assay [8], 2.58% in [9] and 5.08% in assay [10].
Turning to `CN1CCC(C(=O)Nc2n[nH]c3nc(-c4ccc(O)cc4)c(Br)cc23)CC1`, the inhibition is 22.6% and 17.3% in [1]; 1.77% and -0.83% in [2]; 2.31% and 3.98% in assay [3]; 10.8% and -4.15% in [4]; 12.9% and 6.02% in assay [5]; 7.08% and 5.43% in assay [6]. Also, the inhibition was 9.97% and 0.25% in [7]; 4.68% and 1.68% in [8]; 4.94% and 4.6% in [10].
As to `COc1cc(N2CCN(C(C)C)CC2)ccc1Nc1nc(Nc2cccc(F)c2C(=O)O)c2cc[nH]c2n1`, the inhibition in assay [1] came out at 6.82%; in [2] it was 4.04%; in assay [3] it was 4.07%; in assay [4], 90.6%; in [5] it was 96.4%; in [6], 4.88%. Also, the inhibition in assay [7] is 5.6%; in [8], 3.85%; in [9], 12.1%; in assay [10], 4.5%.
Take `CC1=C(C(=O)Nc2ccc3[nH]nc(C)c3c2)C(c2ccc(C(F)(F)F)cc2)CC(=O)N1` (stereo not drawn): the inhibition is 12.2% in assay [1]; 1.26% in assay [2]; 6.47% in assay [3]; 10.8% in [4]; 5.14% in assay [5]; 7.82% in assay [6]. The inhibition in [7] came to 44.2%; in assay [8], 12.2%; in assay [9], 42.2%; in assay [10], 10.5%.
In the case of `c1ccc(-c2n[nH]cc2-c2ccnc(-c3ccc(OCCn4ccnc4)cc3)c2)nc1`, the inhibition in assay [1] came out at 65.6%; in assay [2], 1.69%; in assay [3] it was 2.79%; in assay [4] it was 2.99%; in assay [5], 3.76%; in assay [6], 2%. In addition, the inhibition is 9.49% in [7], 2.75% in [8], 13.2% in assay [9] and 2.44% in assay [10].
`c1cnn2ncc(-c3ccnc(NCCCN4CCOCC4)n3)c2c1`: the inhibition in [1] came out at 4.61%; in assay [2], 0.16%; in assay [3] it was 0.39%; in [4], 9.94%; in assay [5] it was 6.44%; in assay [6] it was 4.78%. Moreover, the inhibition in assay [7] came to 0.87%; in assay [8], 2.98%; in assay [9] it was 2.2%; in assay [10] it was 6.04%.
Take `Nc1ncnc2occ(-c3ccc(NC(=O)Nc4cc(C(F)(F)F)ccc4F)cc3)c12`: the inhibition in assay [1] is 86.7% and 81.4%; in [2], 2.63% and 2.3%; in assay [3], 19.1% and 11.8%; in assay [4], 4.45% and -2.3%; in assay [6] it was 85.3% and 84.5%; in assay [7], 90.7% and 88.5%. The inhibition was 68.3% and 62.2% in assay [8]; 84.7% and 81.1% in assay [9]; 79.2% and 72.6% in assay [10].
In the case of `CNC(=O)c1cncc(/C=C/c2ccccc2C)c1`, the inhibition in assay [1] came out at 20.1%; in assay [2], 1.01%; in [3] it was 1.8%; in [4] it was 5.28%; in assay [5], 5.23%; in [6], 3.93%. For the same compound, the inhibition in [7] amounted to 6.36%; in assay [8], 5.6%; in assay [9] it was 11.8%; in assay [10], 2.57%.
Consider `CCn1c(-c2nonc2N)nc2cncc(C(=O)NCCNC)c21`, for which the inhibition in assay [1] is 12.4%; in assay [2], 3.22%; in assay [3], 3.52%; in [4], 4.6%; in assay [5], 8.62%; in assay [6], 6.45%. The inhibition in [7] stood at 7.16%; in assay [8], 4.21%; in assay [9] it was 17.1%; in [10], 7.45%.
In the case of `CNC(=O)c1ncccc1Nc1nc(Nc2cc3c(cc2OC)CCCN3C(=O)CN(C)C)nc2[nH]ccc12`, the inhibition in [1] came to 27.1%; in assay [2] it was 2.49%; in [3], 2.98%; in assay [4] it was 37.8%; in assay [5], 95.7%; in assay [6], 7.39%. For the same compound, the inhibition in assay [7] worked out at 9.1%; in assay [8] it was 7.91%; in [9], 20.4%; in assay [10], 7.98%.
Turning to `COc1cc(Nc2ncc(-c3ccccc3)o2)cc(OC)c1`, the inhibition in assay [1] is 62.9%; in [2] it was 0.8%; in assay [3] it was 4.62%; in assay [4], 6.76%; in assay [5], 9.54%; in assay [6], 7.16%. For the same compound, the inhibition in [7] came out at 8.97%; in assay [8], 4.73%; in assay [9], 11.9%; in assay [10], 8.14%.
